Source: PubChem BioAssay
An excerpt weighted towards active compounds, which were near 2.3% of everything screened.
AmpC inh detg – AmpC beta-lactamase inhibition with detergent present | P00811 | AmpC hydrolysis of nitrocefin, absorbance 480 nm, 0.01% Triton | Potency, µM (titrated, usually from 114 µM), without a hit: at the highest dose activity change, negative = inhibition, actives largely listed as inhibitors | hit rate 0.041% among 370,000;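 also: 0% = no-compound wells and -100% = no-enzyme wells; nearly all actives have a fitted effect of over 25% in size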
Target sequence (P00811 whole entry, looked up): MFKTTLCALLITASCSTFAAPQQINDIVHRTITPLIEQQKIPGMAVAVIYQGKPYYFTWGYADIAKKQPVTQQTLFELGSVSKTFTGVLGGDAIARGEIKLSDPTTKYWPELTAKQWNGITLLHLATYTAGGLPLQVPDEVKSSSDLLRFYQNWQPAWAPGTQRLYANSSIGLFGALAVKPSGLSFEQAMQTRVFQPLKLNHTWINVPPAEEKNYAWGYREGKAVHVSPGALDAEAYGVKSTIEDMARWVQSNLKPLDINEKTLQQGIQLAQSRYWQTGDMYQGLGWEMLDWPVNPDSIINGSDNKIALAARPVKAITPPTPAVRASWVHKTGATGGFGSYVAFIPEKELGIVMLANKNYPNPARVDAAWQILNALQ
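20 mM phosphate pH 7.0 + 0.01% (detergent screen) or 0.0001% Triton X-100; 5.3 nM AmpC reagent; cpd preinc 15 min RT; nitrocefin (800 uM stock) to start; A480 q20 s × 4 min; Activity was normalised to no-enzyme and no-compound control wells.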
AmpC inh no detg – inhibitors of E. coli AmpC beta-lactamase without detergent. Potency, µM (doses to about 57.1 µM), inactives show at the top dose activity change, negative = inhibition, usual class: inhibitors. AID 485341. P00811. AmpC nitrocefin hydrolysis, absorbance 480 nm, 0.0001% Triton. hit rate 0.52% among 330,000;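 also: plate controls were no compound for no effect and no enzyme for full effect; nearly all actives have a fitted effect of over 20% in size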
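20 mM phosphate pH 7.0 + 0.01% (detergent screen) or 0.0001% Triton X-100; 5.3 nM AmpC reagent; cpd preinc 15 min RT; nitrocefin (800 uM stock) to start; A480 q20 s × 4 min; Activity was normalised to no-enzyme and no-compound control wells.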
Marburg entry inh – Marburg virus entry inhibition; Marburg virus pseudotyped entry inhibition, cell reporter; Potency, µM (highest dose often 37.8 µM), for the others: at the top dose activity change, negative = inhibition, hits mostly inhibitors; hit rate 1.8% among 300,000; calls by dose curve; tested in HEK293 cells
AMA1 RON2 block – disrupts binding of P. falciparum AMA1 to RON2. AlphaScreen AMA1-biotinylated RON2 peptide binding. hit rate 0.2% among 360,000. Potency, µM (series often up to 58.2 µM), without a hit: at the highest dose activity change, negative = inhibition, actives largely listed as inhibitors;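 also: 0% = vehicle wells and -100% = peptide control; nearly all actives have a fitted effect of over 45% in size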
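AMA1 (3D7) with his tag at 25 nM final met compounds first, then biotinylated RON2 peptide at 25 nM; detection used donor plus acceptor beads, 10 µg/mL apiece, read by AlphaScreen after 30 min at room temperature.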
LASV entry inh – inhibitors of Lassa virus binding or cell entry | hit rate 1.2% among 300,000 | AID 540256 | Potency, µM (doses to about 37.9 µM), without a hit: at the top dose activity change, negative = inhibition, most hits filed as inhibitors | Lassa virus pseudotype entry inhibition, cell reporter; calls by dose curve; tested in HEK293 cells; also: nearly all actives have a fitted effect of over 50% in size
* marks the source's active call; other numbers are inactive results; ? = inconclusive; / = no result given; ! = repeats disagree; [ ] = dose if it differs, or a comment. Unless noted, calls follow the shape of the dose curve; as a rule, active = well fitted curve in the direction sought with a large enough effect; inconclusive = small, poorly fitted or top-dose-only effect, or another doubt; inactive = no such curve, though single readings can be large; an effect the other way counts as inactive or inconclusive. Unless noted, % is scaled to controls: 0 for no effect and ±100 for the full control effect; potency is read from the fitted curve at half-maximal effect.

SMILES	AmpC inh detg	AmpC inh no detg	Marburg entry inh	AMA1 RON2 block	LASV entry inh
O=C(Cc1ccccc1Cl)Nc1ccc(S(=O)(=O)Nc2nccs2)cc1	6%	-40%	2%[46.1 µM]	-9%	-30%[46.1 µM]
CCOC(=O)c1cccc(NC(=O)N2Cc3ccccc3Oc3ncccc32)c1	15%	/	?	/	-30%[46.1 µM]
COC(=O)C[C@H]1CC[C@@H](NC(=O)Nc2c(C)noc2C)[C@@H](CO)O1	/	/	/	-3%	/
COc1ccc(/C=N/Nc2cc(C)nc(-n3nc(C)cc3C)n2)c(OC)c1	-8%	214%	?	33%	21µM*
C/C(=N\NC(=O)c1ccccc1Cl)c1ccccn1	-2%	-13%	/	-36%	/
CCc1ccccc1NC(=O)Cn1c(=O)nc(-c2ccccc2)c2ccccc21	4%	/	/	/	3%[46.1 µM]
Fc1ccc(CSc2nncn2NCc2ccccc2)cc1	-3%	-4%	3%	13%	-17%
CSC[C@H]1CN(c2ccc(Br)cc2)C(=O)[C@H]1CC(=O)Nc1ccccc1	/	/	/	/	-31%[46.1 µM]
O=C(N/N=C\c1c(O)ccc2ccccc12)c1ccc(S(=O)(=O)N2CCCCC2)cc1	-16%	-27%	1.3µM*	18%	?
COc1ccc(/C=N/OCC(=O)N=Nc2c(O)[nH]c3ccc(Br)cc23)cc1OC	0%	3.2µM*	?	-14%	-9%[46.1 µM]
COC(=O)C1=C(C(=O)OC)[C@@H]2N(C)c3ccccc3[C@@]23C[C@@H](C(=O)OC)N(C(=O)NC(C)(C)C)C3=N1	/	/	14%[14.2 µM]	/	?
CCCCCCN1CCN(C2CN(Cc3ccc(C)cc3)S(=O)(=O)C2)CC1 (stereo not given)	/	/	/	0%	6.3µM*
Cc1cccc(OC(=O)CSc2nnc(-c3ccc4c(c3)OCO4)o2)c1C	21%	/	-1%[46.1 µM]	/	-15%[46.1 µM]
Cc1cccc(NC(c2cccc(Cl)c2)c2ccc3cccnc3c2O)n1 (stereo not given)	-5%	/	?	/	10µM*
CCOc1ccc(CCNC(=O)[C@@H](O)c2ccccc2)cc1	/	/	14%	/	/
CCOC(=O)CCc1c(C)n[nH]c1C	1%	-14%	-1%[46.1 µM]	8%	13%[46.1 µM]
CCCCN=C1NN=C(c2ccc3c(c2)OCCO3)CS1	0%	-26%	?	58%	7.9µM*
Cc1c(Cl)cccc1NC(=O)c1cnc2sc(N3CCOCC3)nn2c1=O	-6%	/	/	/	4%[46.1 µM]
NC(=O)c1sc2nc3c(c(-c4ccco4)c2c1N)CCCC3	?	-15%	/	0%	/
O=C1CCCc2oc3c(cc(NS(=O)(=O)c4ccc5c6c(cccc46)C(=O)N5)c4ccccc43)c21	-7%	37%	11µM*	-15%	3%[46.1 µM]
C[C@@H]1C=CCCO[C@]12C(=O)N(Cc1ccc(F)cc1)c1ccccc12	/	/	0%[14.2 µM]	/	?
C=CCOc1ccc(CN(C)c2ccc(S(=O)(=O)N3CCN(C)CC3)cc2[N+](=O)[O-])cc1	5%	161%	?	-12%[11.6 µM]	?
Fc1ccc(CSc2nncn2NC/C=C/c2ccccc2)cc1	0%	7.1µM*	-20%	-18%	-5%
NS(=O)(=O)c1ccc(NCCCn2ccnc2)c([N+](=O)[O-])c1	-4%	-13%	-2%[46.1 µM]	-10%	3%
O=C(C1=NC2=C(CCCC2)CC1)C1CCCCN1 (stereo not given)	/	/	3%[46.1 µM]	/	/
SMILES	AmpC inh detg	AmpC inh no detg	Marburg entry inh	AMA1 RON2 block	LASV entry inh
COc1ccccc1NC(=S)N(Cc1ccccc1)Cc1cccs1	-3%	-27%	1.4µM*	-7%	-2%
COCCn1c(Sc2nc(C)cs2)nc2c1c(=O)[nH]c(=O)n2C	-1%	0.16µM*	2%	13%	9%
CC1(C)Cc2c(sc3c2c(=N)n(Cc2ccco2)c(=O)n3Cc2ccc(F)cc2)CO1	2%	60%	?	-14%	7.1µM*
COc1ccc(C(NC(C)=O)c2cc(Cl)c3cccnc3c2O)cc1OC (stereo not given)	-1%	-31%	?	-1%	2.8µM*
CCN(CC)c1ccc(CNc2nc3ccccc3n2CCN2CCOCC2)cc1	-8%	-16%[2.29 µM]	11µM*	-18%	-22%[46.1 µM]
CC(C)NC(=O)C1CCC(Cn2c(=O)c3sccc3n(CC(=O)N3CCCC3)c2=O)CC1 (stereo not given)	-1%	/	/	/	-23%[46.1 µM]
CCOC(=O)Cn1nc(-c2ccccc2)nc1-c1ccccc1	-15%	9%	-19%	12%	4%
COc1cccc(CO[C@H]2C=C[C@@H](c3ccccc3)O[C@H]2CO)c1	/	/	-7%[14.2 µM]	/	/
O=C(CNc1ccccc1)N/N=C/c1cc([N+](=O)[O-])ccc1N1CCCC1	0%	7.9µM*	?	-2%	1%
Cc1cc(C)c2nc(SCC(=O)N3CC(=O)Nc4ccccc43)c(C#N)cc2c1	2%	3.5µM*	?	10%	?
O=C1CC(NS(=O)(=O)c2cccs2)CN1c1ccc(F)cc1 (stereo not given)	?	32µM*	4%[46.1 µM]	6%	-5%
COc1ccccc1/C=C/C(=O)/C=C/c1ccccc1O	3%	?	?	-10%	?
CSc1sc(C(=O)NCC2CC2)cc1S(=O)(=O)C(C)C	0%	-16%	-1%[46.1 µM]	-1%	?
CC(C)OCCCNC1=C(Cl)C(=O)c2ccccc2C1=O	-1%	-1%	?	20µM*	3%
Cc1ccc(-c2nnc(Nc3cccc(O)c3)c3ccccc23)cc1S(=O)(=O)N1CCOCC1	9%	/	/	/	?
Cc1ccc(S(=O)(=O)N(CC(=O)Nc2cccc(N(C)S(C)(=O)=O)c2)c2ccc(Cl)c(Cl)c2)cc1	?	-6%	16µM*	-6%	?
COc1cccc(C(=O)/C=C/Nc2cccc(O)c2)c1	?	-25%	?	-9%	2.9µM*
COc1cccc(NC(=O)Cn2c(=O)n(-c3cccc(OC)c3)c(=O)c3sc4ccccc4c32)c1	-9%	/	4%[46.1 µM]	/	-25%[46.1 µM]
COc1ccc(/C=N/NC(=O)CSCC(=O)Nc2ccccc2)cc1	1%	-16%	/	1%	/
c1ccc(C[n+]2cccc3c4ccccc4ccc32)cc1	?	-11%	?	11%	7.1µM*
COc1ccc(NC(=O)c2cc3c(-c4ccc(OC)c(OC)c4)nn(C)c3s2)cc1OC	1%	114%	13µM*	-13%	13µM*
O=C(c1ccc(Cn2cc([N+](=O)[O-])cn2)o1)N1N=C(C(F)F)CC1(O)C(F)F (stereo not given)	-1%	-21%	1%	23%	-25%[14.3 µM]
COc1ccc2nc(NC(=O)C3CCN(S(=O)(=O)c4cccs4)CC3)sc2c1	-8%	-20%	?	-8%	15µM*
COc1ccccc1NS(=O)(=O)c1cc(NC(=O)c2ccncc2)ccc1N1CCCC1	-10%	62%	11µM*	-7%	?
Cc1noc(C)c1COC(=O)c1ccc(F)c(S(=O)(=O)N2CCCCC2)c1	-1%	43%	-27%	7%	4%
O=C1NC(=S)S/C1=C/c1ccc(N2CCOCC2)o1	11%	-49%	?	2%	-10%
O=C(NC1CCCCCCC1)C1c2ccccc2C(=O)N1Cc1cccs1 (stereo not given)	1%	-29%	-47%	-3%	?
Cc1ccc(NS(=O)(=O)c2cccc(C(=O)NC3CCN(Cc4ccccc4)CC3)c2)cc1	/	/	?	-10%[11.6 µM]	-12%
O=C(C[C@H]1C(=O)N(c2ccc(Br)cc2)C[C@@H]1Cc1ccccc1)Nc1ccccc1	/	/	/	16%	5µM*
